# Bioassay records: PubChem, Broad Institute
# These entries were drawn from the full list.
# aSyn UTR act: Activators working through SNCA 5'UTR binding (MLPCN); activity score, % (tested at 7.5 µM), hits read low; actives 7.1% (n = 300,000); alpha-synuclein 5'UTR reporter, activators screen; in the data active = activity score below about -60%
# A number is an active result; n = inactive.
SMILES,aSyn UTR act
Cc1ccc(N/N=C/c2ccc3c(c2)OCCO3)cc1Cl,-86.9
c1ccc(NCC2OCc3ccccc3CO2)cc1,-147.0
CCN(CC)S(=O)(=O)c1ccc(/C=C/C(=O)Nc2cccc(F)c2)cc1,-83.0
CS(=O)(=O)N1CCN(c2ccc(NC(=O)c3ccc([N+](=O)[O-])o3)cc2)CC1,n
Nc1nc(N)nc(-c2ccc(Cl)cc2)n1,-111.9
OCC1CCCN(C(=S)Nc2ccc(Nc3ccccc3)cc2)C1 (centres undefined),-130
CCOC(=O)c1ccc(NC(=S)Nc2ccccc2)cc1,-147
CC(=O)Nc1ccc(S(=O)(=O)N2c3ccccc3C(C)=CC2(C)C)cc1,n
COc1ccc(CCN2CCC(Nc3nc4ccccc4n3Cc3ccc(F)cc3)CC2)cc1,n
COC(=O)c1ccc(NC(=O)Nc2cccc(F)c2)cc1,-205.6
Cn1c(C(=O)N/N=C/c2ccccc2)cc2ccccc21,-108
N#C/C(=N\Nc1ccc(Cl)cc1)C(=N)N1CCCCC1,-101
COc1ccc(N(/N=C2\Sc3ccccc3C2=O)C(C)=O)cc1,-143
CSc1nnc(NC(=O)C23CC4CC(CC(C4)C2)C3)s1,-128
Cc1ccc(O)c(NC(=O)c2cc([N+](=O)[O-])ccc2Cl)c1,-62.0
C=CCc1ccc(OCc2ccc(C(=O)Nc3ccc(NC(C)=O)cc3)o2)c(OC)c1,-74
CNC(C)C#Cc1ccc2c(=O)c3ccccc3oc2c1 (centres undefined),-244
CCOc1ccc(N=C(C)C2=C(O)c3ccccc3C2=O)cc1,-123
CC(C)CC(NC(=O)CNC(=O)C1O[C@@H]2OC(C)(C)O[C@@H]2[C@H]2OC(C)(C)O[C@@H]12)C(=O)O (some centres undefined),-84.4
CCOc1ccc(C2C=C(c3ccccc3)Nc3nnnn32)cc1 (centres undefined),-152
CCN(CC)C(=N)/C(C#N)=N/Nc1ccccc1,-81
CCOc1ccc(N2C(=O)C(Cl)=C(Nc3ccccc3O)C2=O)cc1,-184
CCn1ccc(C(=O)Nc2ccc(Cl)cn2)n1,-136.9
Cc1ccc(C(=O)Nc2nccc(-c3cccs3)n2)cc1,-66
Cc1cccc(OCC(=O)Nc2ccc3c(c2)nc2n3CCOC2)c1,-69
SMILES,aSyn UTR act
Cn1cccc1C(=O)OCc1cc(Cl)cc2c1OCOC2,-80
COc1ccc2nc(NC(=O)c3cc(C)oc3C)sc2c1,-140.5
CCN1/C(=C2\OC(=S)N(C)C2=O)Sc2ccccc21,-129
Cc1ccc(N/N=C/C=C/c2ccco2)cc1,-157
CC(=O)O[C@H]1C(=O)[C@@]2(C)C([C@H](OC(=O)c3ccccc3)[C@]3(O)C[C@H](OC(=O)[C@H](O)[C@@H](NC(=O)c4ccccc4)c4ccccc4)C(C)=C1C3(C)C)[C@]1(OC(C)=O)CO[C@@H]1C[C@H]2O (some centres undefined),n
Cc1ccc(C(=O)Nc2ccc3cn[nH]c3c2)cc1S(=O)(=O)N1CCCCC1,-111.0
CCN(CC)S(=O)(=O)c1ccc(N2CCOCC2)c(NC(=O)c2cc(-c3ccccn3)nc3ccccc23)c1,n
O=C(O)c1ccc(N/N=C/c2ccc3c(c2)OCO3)cc1,n
CC(C)(C)NC(=S)NNC(=O)c1cccc(Br)c1,-121
O=C(Nc1ccnc(=O)[nH]1)c1sc2ccccc2c1Cl,-111
CCOC(=O)c1nn(-c2ccc(C)cc2)cc1C(=O)c1ccccc1,-120
CC(=O)c1sc(-c2ccccc2)cc1N,-63.2
Cc1cc(C)c(C(=O)/C=C/c2ccc(C(C)C)cc2)c(=O)[nH]1,-91
CCn1nnc(NC(=O)c2sc3ccccc3c2Cl)n1,-82
COc1cccc(C(=O)c2cc3cc(Cl)ccc3[nH]2)c1,-147
O=C(NCCCN1CCOCC1)c1cc(-c2ccccc2)on1,-113
Clc1ncnc2c1oc1ccccc12,-61.9
O=[N+]([O-])c1ccc(N/N=C/c2cccc(O)c2)cc1,-171
Cc1c(-c2ccccc2)[nH]n2c(=O)c3c(nc12)CCCC3,-166
CCC(=O)Nc1cccc(-c2csc(-c3ccccc3)n2)c1,-121.3
Cc1[nH][nH]c(=O)c1C=Nc1ccc(C(F)(F)F)cc1,-77
O=C(Nc1ccc(N2CCCCC2)cc1)c1ccc([N+](=O)[O-])o1,-214
CNC(=O)COC(=O)c1ccc(-c2nc3ccccc3s2)s1,-161
Cc1ccc(NC(=O)N2CCc3ccccc3C2)c(C)c1,-76
Cc1ccc(Nc2nnc(-c3ccccc3N)o2)cc1C,-135
SMILES,aSyn UTR act
Cc1[nH]n(-c2ccc(Cl)cc2)c(=O)c1N=Nc1cccnc1,-92.6
Cc1occc1C(=O)NC1CCCCCCC1,-77.4
COc1ccc(C/C(=N\O)c2ccc(OC)cc2)cc1,-89
Cc1cc(C(=O)CSc2n[nH]c(N)n2)c(C)n1-c1ccccc1,-111
O=C(c1ccccc1Br)N1CCCC(c2nc(-c3cccs3)no2)C1 (centres undefined),-63
CCOc1ccc(N2Nc3n[nH]c(N)c3N2)cc1,-64.7
Cc1ccnc(NC(=O)c2ccc(Br)s2)c1,-115
Cc1cc(C(=O)CSc2nncs2)c(C)n1-c1ccc2c(c1)OCO2,-153
O=C(Nc1cccc(F)c1)c1ccc2ncsc2c1,-203.7
CCCOc1ccc(OCCSc2ncccn2)cc1,-167.2
COc1ccc(/C(=N/Nc2ncnc3ccccc23)C(=O)O)cc1,-79
Cc1cc2ncn(C(=O)N3CCC(C)CC3)c2cc1C,-67
COc1ccc2c(c1)CC/C2=N\OC(=O)c1ccccc1C,-136.4
Cc1ccc(Nc2nnc(SCC(=O)Nc3cccnc3Cl)s2)cc1C,-109
COC(=O)c1ccc(N=NNc2ccccc2)cc1,-226
